Laboratory results reported in PubChem BioAssay (Tox21).
Inconclusive results are not listed. Values without a mark were called inactive. Calls follow the shape of the dose curve; as a rule, active = well fitted cell-killing curve with a large enough effect in the repeat runs; inconclusive = weak or mixed curves; inactive = flat fitted curve, though single readings scatter.
% is scaled to controls: 0 for no effect and ±100 for the full control effect.

Assay: qHTS assay to identify small molecule antagonists of the estrogen related receptor (ERR) signaling pathway from Tox21 library - cell viability counter screen (AID 1224834); also: nearly all actives have a fitted effect of over 30% in size
Conditions: ERR reporter cells viability, CellTiter-Fluor, 17.5 h; series mostly up to 92.4 µM; viability change, negative = cytotoxic: at the top concentration
From the text: National Center for Advancing Translational Sciences [NCATS]
NIH Chemical Genomics Center [NCGC]
U.S. Environmental Protection Agency [EPA]
National Institutes of Environmental Health Sciences [NIEHS]
National Toxicology Program [NTP]
U.S. Food and Drug Administration [FDA]
Estrogen related receptors (ERRs), the first orphan nuclear receptors discovered, play an important role in the control of cellular energy metabolism. ERRs are required for high-energy production in response to the environmental challenges. ERR-alpha was also identified as an adverse marker for breast cancer progression; ERR-alpha-positive tumors have a poor prognosis. To screen and to identify environmental compounds that perturb the ERR signaling pathways could provide valuable information for potential therapeutic or preventive measures in the treatment of metabolic disease. To differentiate true ERR antagonists or agonist from cytotoxic substances, the assay is multiplexed with cell viability assay.
Tox21 Assay Protocol Summary:
The ERR cells were dispensed at 2,000 cells/5 ul/well in 1536-well white plates using a Multidrop dispenser. After the assay plates were incubated at a 37 C/5% CO2 incubator for 6 hours, 23 nL of compounds dissolved in DMSO, positive and negative controls or DMSO only was transferred to the assay plate by a pin tool. The plates were incubated at 37 C for 17.5 hours. 1 ul/well of CellTiter-Fluor reagent was added into the assay plates using a Flying Reagent Dispenser. After 30-minute incubation at 37 C/5% CO2, the fluorescence intensity in the plates was measured using a ViewLux plate reader.
With `C=CCCCCCCCCC(=O)OCCCC` the “viability change, negative = cytotoxic” value was 2.59%. With `Cc1ccnc(N)c1` the “viability change, negative = cytotoxic” value was 5.32%. With `C=C(C)C1CC=C(C)C(=O)C1` (stereo not given) the “viability change, negative = cytotoxic” value was 1.33%. With `CN(C)C(C)(C)CO` the “viability change, negative = cytotoxic” value was 0.446%. With `COCCc1ccccn1` the “viability change, negative = cytotoxic” value was -1.85% [at 42.5 µM]. With `CCCCCC(C)O` (stereo not given) the “viability change, negative = cytotoxic” value was 1.09%. For `O=C=NCC1CCCC(CN=C=O)C1` (stereo not given), the “viability change, negative = cytotoxic” value was 1.54%. In the case of `CCN(CC)CCN`, the “viability change, negative = cytotoxic” value is reported as 3.64% [at 42.5 µM]. For `OCC1CCC(CO)CC1` (stereo not given), the “viability change, negative = cytotoxic” value was 0.599%. For `CCC(=O)Oc1ccc2c(c1)CC[C@@H]1[C@@H]2CC[C@@]2(C)[C@H]1C[C@@H](OC(=O)CC)[C@@H]2OC(=O)CC`, the “viability change, negative = cytotoxic” value was -3.77% [at 42.5 µM]. With `COC(C)(OC)OC` the “viability change, negative = cytotoxic” value was 1.85%. In the case of `CCCC(CC)c1ccccc1` (stereo not given), the “viability change, negative = cytotoxic” value is reported as 2.68%. Work on `CN1C[C@@H]2C[C@H]1CN2c1cc2c(cc1F)c(=O)c(C(=O)O)cn2C1CC1` yielded a viability change, negative = cytotoxic of 5.48% [at 19 µM]. In the case of `CCO[Si](CC)(OCC)OCC`, the “viability change, negative = cytotoxic” value is reported as 0.203%. For `O/N=C/C=N/O`, the “viability change, negative = cytotoxic” value was -0.481%. With `CC(=O)OCC(=O)Nc1cc(C#N)cc(NC(=O)COC(C)=O)c1Cl` the “viability change, negative = cytotoxic” value was -2.8% [at 42.5 µM]. In the case of `CCNC(=O)NCc1cccc(Cl)c1`, the “viability change, negative = cytotoxic” value is reported as 4.08% [at 42.5 µM]. With `CC(=O)c1cc(C)oc1C` the “viability change, negative = cytotoxic” value was 4.02%. In the case of `Cn1c(=O)c2[nH]c(Br)nc2n(C)c1=O`, the “viability change, negative = cytotoxic” value is reported as -0.0787% [at 42.5 µM]. For `CCCC(=O)OCCC(C)CCC=C(C)C` (stereo not given), the “viability change, negative = cytotoxic” value was -0.742%. With `c1ccc(-c2nn[nH]n2)cc1` the “viability change, negative = cytotoxic” value was 4.37%. With `CCCCSCCCC` the “viability change, negative = cytotoxic” value was -4.88%. With `Cc1ccccc1C(N)=O` the “viability change, negative = cytotoxic” value was 3.6%. In the case of `OC1OCCOC1O` (stereo not given), the “viability change, negative = cytotoxic” value is reported as 0.178%. With `CC(C)(C)NC[C@H](O)COc1cccc2c1CCCC2=O` the “viability change, negative = cytotoxic” value was 4.51% [at 42.5 µM]. With `O=NN(CCCl)C(=O)NC1CCCCC1` the “viability change, negative = cytotoxic” value was 1.5% [at 42.5 µM]. With `CCCCCC/C=C/C(=O)OC` the “viability change, negative = cytotoxic” value was -0.808%. With `CCO` the “viability change, negative = cytotoxic” value was -1.88%. For `CC(C)=CCC[C@@](C)(O)[C@H]1CC=C(C)CC1`, the “viability change, negative = cytotoxic” value was -1.52% [at 42.5 µM]. For `N#Cc1ccccc1O`, the “viability change, negative = cytotoxic” value was 0.83%. For `COc1cc2c(cc1OC)C(=O)C(CC1CCN(Cc3ccccc3)CC1)C2` (stereo not given), the “viability change, negative = cytotoxic” value was -0.7% [at 42.5 µM]. For `CC(C)OC(=O)OCOP(=O)(CO[C@H](C)Cn1cnc2c(N)ncnc21)OCOC(=O)OC(C)C`, the “viability change, negative = cytotoxic” value was -1.48% [at 42.5 µM]. In the case of `CCC(C)C(=O)OCCc1ccccc1` (stereo not given), the “viability change, negative = cytotoxic” value is reported as -2.07%. For `Cc1ncc([N+](=O)[O-])n1CC(C)O` (stereo not given), the “viability change, negative = cytotoxic” value was 1.85% [at 42.5 µM]. For `CC/C(C)=N\O[Si](C)(O/N=C(\C)CC)O/N=C(\C)CC`, the “viability change, negative = cytotoxic” value was -1.43%. For `CC(C)Nc1ccccc1`, the “viability change, negative = cytotoxic” value was 2.89%. In the case of `O=C(O)CSCC(=O)NC1CCSC1=O` (stereo not given), the “viability change, negative = cytotoxic” value is reported as 9.49% [at 42.5 µM]. With `CC(=O)O[Si](C)(OC(C)=O)OC(C)=O` the “viability change, negative = cytotoxic” value was -0.675%. In the case of `Cc1ccc(C(=O)O)cc1[N+](=O)[O-]`, the “viability change, negative = cytotoxic” value is reported as 0.658%. For `O=C(O)[C@H](O)c1ccccc1`, the “viability change, negative = cytotoxic” value was 2.6% [at 42.5 µM].
